Reference: PubChem BioAssay (NCATS)
Inconclusive results are not listed. A number with no mark means an inactive call. Active and inactive are the calls of the source. Calls follow the shape of the dose curve; as a rule, active = well fitted inhibition curve with a large enough effect; inconclusive = small, poorly fitted or top-dose-only effect; inactive = flat fitted curve, though single readings scatter.

Tested on: P93_24
Test: qHTS profiling for inhibitors of Plasmodium falciparum proliferation (AID 504749); also: nearly all actives have a fitted effect of over 60% in size;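 as to activity, negative = inhibition: 0% = DMSO vehicle and full inhibition = artemisinin control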
Settings: P. falciparum in erythrocytes, SYBR Green DNA, 72 h; series mostly up to 28.7 µM; activity, negative = inhibition: at the top concentration
Method in brief: (§1)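 Fluorescence of SYBR Green-bound parasite DNA, read at 485/535 nm, served as the growth measure. Infected erythrocytes were cultured with compound 72 h; artemisinin (0.29 uM) and DMSO wells defined the normalization range.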
Potency is read from the fitted curve at half-maximal effect.

Row | Structure (SMILES) | activity, negative = inhibition | Potency
1 | O=C(O)CCCCC(=O)O | 18% | –
2 | CCOC(=O)n1ccn(C)c1=S | 6.17% [at 12.8 µM] | –
3 | COc1cc(NS(C)(=O)=O)ccc1Nc1c2ccccc2nc2ccccc12 | – | 3.16 µM (active)
4 | C[C@]12CC[C@@H]3c4ccc(O)cc4CC[C@H]3[C@@H]1CC[C@@H]2O | -12.7% | –
5 | NCCC(O)(P(=O)(O)O)P(=O)(O)O | 4.51% | –
6 | CCN1CCC[C@H]1CNC(=O)c1c(OC)ccc(Br)c1OC | -22.9% | –
7 | CCN1CCN(c2cc3c(cc2F)c(=O)c(C(=O)O)cn3C2CC2)CC1 | -16.5% | –
8 | CN1C2CCC1CC(OC(=O)c1c[nH]c3ccccc13)C2 (stereo unspecified) | -1.67% | –
9 | CO/N=C1\CN(c2nc3c(cc2F)c(=O)c(C(=O)O)cn3C2CC2)CC1CN (stereo unspecified) | – | 8.91 µM (active)
10 | Oc1c(Cl)cc(Cl)cc1Sc1cc(Cl)cc(Cl)c1O | 4.39% | –
11 | CC(=O)Oc1ccc(C(=C2CCCCC2)c2ccc(OC(C)=O)cc2)cc1 | 1.57% | –
12 | CC(=O)OCC(=O)NCCCOc1cccc(CN2CCCCC2)c1 | 3.79% | –
13 | CCN(CC)C(=O)N1CCN(C)CC1 | -4.21% [at 12.8 µM] | –
14 | Nc1ccc(/C=C/c2ccc(N)cc2S(=O)(=O)O)c(S(=O)(=O)O)c1 | 7.78% | –
15 | CCN1CCCC1=O | 2.32% | –
16 | CCN(CC)CCNC(=O)COc1ccc(Cl)cc1 | – | 11.2 µM (active)
17 | Cc1c(F)c(N2CCNC(C)C2)cc2c1c(=O)c(C(=O)O)cn2C1CC1 (stereo unspecified) | -13.5% | –

Row | Structure (SMILES) | activity, negative = inhibition | Potency
18 | CC(C)(Oc1ccc(Cl)cc1)C(=O)O | 8.18% | –
19 | CCCCC1=NC2(CCCC2)C(=O)N1Cc1ccc(-c2ccccc2-c2nn[nH]n2)cc1 | -25.1% | –
20 | CCCCCCCCCCCCCCCCOP(=O)([O-])OCC[N+](C)(C)C | -20.4% | –
21 | C#C[C@]1(OC(C)=O)CC[C@H]2[C@@H]3CCC4=C[C@@H](OC(C)=O)CC[C@@H]4[C@H]3CC[C@@]21C | -0.904% | –
22 | CCCn1c(=O)[nH]c(=O)c2[nH]cnc21 | 4.79% | –
23 | CC(O)C(=O)O (stereo unspecified) | 2.39% | –
24 | O=C(OCCOCCO)c1ccccc1Nc1cccc(C(F)(F)F)c1 | 0.913% [at 12.8 µM] | –
25 | c1ccc(-c2ccc(C(c3ccccc3)n3ccnc3)cc2)cc1 (stereo unspecified) | – | 3.16 µM (active)
26 | Cc1cccn2c(=O)c(-c3nnn[nH]3)cnc12 | 2.99% | –
27 | NCCc1ccn[nH]1 | 1.03% [at 12.8 µM] | –
28 | CN1C(CCl)Nc2cc(Cl)c(S(N)(=O)=O)cc2S1(=O)=O (stereo unspecified) | -16.8% | –
29 | COc1cc(C(=S)N2CCOCC2)cc(OC)c1OC | -9.25% | –
30 | C[C@H]1[C@H](NC(=O)/C(=N/OC(C)(C)C(=O)O)c2csc(N)n2)C(=O)N1S(=O)(=O)O (stereo in doubt) | 6.81% [at 12.8 µM] | –
31 | NCCCC[C@H](N[C@@H](CCc1ccccc1)C(=O)O)C(=O)N1CCC[C@H]1C(=O)O | 5.24% [at 12.8 µM] | –
32 | CC(C)(CO)[C@@H](O)C(=O)NCCCO | 0.299% | –
33 | Cc1ccnc(NS(=O)(=O)c2ccc(N)cc2)n1 | 7.68% [at 12.8 µM] | –
34 | Nc1ccc(C(=O)O)cc1 | 4.88% | –

Tested on: P94_40
Test: as above
Settings: P. falciparum in erythrocytes, SYBR Green DNA, 72 h; series mostly up to 28.7 µM; activity, negative = inhibition: at the top concentration
Method in brief: as §1

Row | Structure (SMILES) | activity, negative = inhibition | Potency
35 | O=C(O)CCCCC(=O)O | 7.46% | –
36 | CCOC(=O)n1ccn(C)c1=S | 10.9% [at 12.8 µM] | –
37 | COc1cc(NS(C)(=O)=O)ccc1Nc1c2ccccc2nc2ccccc12 | – | 2.51 µM (active)
38 | C[C@]12CC[C@@H]3c4ccc(O)cc4CC[C@H]3[C@@H]1CC[C@@H]2O | -18.3% | –
39 | NCCC(O)(P(=O)(O)O)P(=O)(O)O | 1.44% | –
40 | CCN1CCC[C@H]1CNC(=O)c1c(OC)ccc(Br)c1OC | -17.9% | –
41 | CCN1CCN(c2cc3c(cc2F)c(=O)c(C(=O)O)cn3C2CC2)CC1 | -3.73% | –
42 | CN1C2CCC1CC(OC(=O)c1c[nH]c3ccccc13)C2 (stereo unspecified) | 6.33% | –
43 | Oc1c(Cl)cc(Cl)cc1Sc1cc(Cl)cc(Cl)c1O | 7.62% | –
44 | CC(=O)Oc1ccc(C(=C2CCCCC2)c2ccc(OC(C)=O)cc2)cc1 | -5.49% | –
45 | CC(=O)OCC(=O)NCCCOc1cccc(CN2CCCCC2)c1 | 1.09% | –
46 | CCOC(=O)/C=C(C)/C=C/C=C(C)/C=C/c1c(C)cc(OC)c(C)c1C | – | 8.91 µM (active)
47 | CC(C)NC[C@@H](O)COc1cccc2ccccc12 | – | 12.6 µM (active)
48 | CCN(CC)C(=O)N1CCN(C)CC1 | 3.32% [at 12.8 µM] | –
49 | Nc1ccc(/C=C/c2ccc(N)cc2S(=O)(=O)O)c(S(=O)(=O)O)c1 | -4.98% | –
50 | CCN1CCCC1=O | 0.895% | –
51 | Cc1c(F)c(N2CCNC(C)C2)cc2c1c(=O)c(C(=O)O)cn2C1CC1 (stereo unspecified) | -8.72% | –
52 | CC(C)(Oc1ccc(Cl)cc1)C(=O)O | 9.86% | –
53 | CCCCC1=NC2(CCCC2)C(=O)N1Cc1ccc(-c2ccccc2-c2nn[nH]n2)cc1 | -19.1% | –

Row | Structure (SMILES) | activity, negative = inhibition | Potency
54 | CCCCCCCCCCCCCCCCOP(=O)([O-])OCC[N+](C)(C)C | -5.51% | –
55 | C#C[C@]1(OC(C)=O)CC[C@H]2[C@@H]3CCC4=C[C@@H](OC(C)=O)CC[C@@H]4[C@H]3CC[C@@]21C | -14% | –
56 | CCCn1c(=O)[nH]c(=O)c2[nH]cnc21 | 15.2% | –
57 | CC(O)C(=O)O (stereo unspecified) | 3.92% | –
58 | CCCCc1nc(Cl)c(CO)n1Cc1ccc(-c2ccccc2-c2nn[nH]n2)cc1 | – | 10 µM (active)
59 | O=C(OCCOCCO)c1ccccc1Nc1cccc(C(F)(F)F)c1 | 9.56% [at 12.8 µM] | –
60 | c1ccc(-c2ccc(C(c3ccccc3)n3ccnc3)cc2)cc1 (stereo unspecified) | – | 11.2 µM (active)
61 | Cc1cccn2c(=O)c(-c3nnn[nH]3)cnc12 | 3.77% | –
62 | NCCc1ccn[nH]1 | 5.21% [at 12.8 µM] | –
63 | O=C1OC(c2ccc(O)cc2)(c2ccc(O)cc2)c2ccccc21 | 11.4% | –
64 | CN1C(CCl)Nc2cc(Cl)c(S(N)(=O)=O)cc2S1(=O)=O (stereo unspecified) | -20.9% | –
65 | COc1cc(C(=S)N2CCOCC2)cc(OC)c1OC | 7.84% | –
66 | C[C@H]1[C@H](NC(=O)/C(=N/OC(C)(C)C(=O)O)c2csc(N)n2)C(=O)N1S(=O)(=O)O (stereo in doubt) | 10.3% [at 12.8 µM] | –
67 | NCCCC[C@H](N[C@@H](CCc1ccccc1)C(=O)O)C(=O)N1CCC[C@H]1C(=O)O | 15.7% [at 12.8 µM] | –
68 | CC(C)(CO)[C@@H](O)C(=O)NCCCO | 2.87% | –
69 | Cc1ccnc(NS(=O)(=O)c2ccc(N)cc2)n1 | 10.9% [at 12.8 µM] | –
70 | CNCCC(Oc1ccccc1C)c1ccccc1 (stereo unspecified) | -20.8% | –
71 | Nc1ccc(C(=O)O)cc1 | 22.2% | –
